Screening data (PubChem)
A selection: hits, their analogues and other compounds. The true share with any hit is near 21%.
Pf growth 96h: P. falciparum growth inhibition at 96 hour, primary screen for plastid delayed-death inhibitors. P. falciparum luciferase reporter growth, 96 h. Potency, µM (doses to about 28.7 µM), without a hit: top-dose activity change, negative = inhibition, hits mostly inhibitors. hit rate 6.9% among 320,000. AID 504834; active means well fitted inhibition curve with a large enough effect; inconclusive means small, poorly fitted or top-dose-only effect, or another doubt; inactive means no such curve, though single readings can be large or run the other way; further: potency means the concentration at half of the fitted maximal effect; on the % scale 0 is the no-effect control and ±100 the full control effect
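Compounds incubated with erythrocytes infected by luciferase-expressing P. falciparum (2% hematocrit, 0.05% parasitemia final) for 96 hours, 37 C in 5% CO2. Growth inhibition scored as decreased luciferase luminescence.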
Pf growth 48h: P. falciparum growth inhibition at 48 hours (one generation) | P. falciparum luciferase growth in erythrocytes, 48 h | Potency, µM (highest dose often 28.7 µM), without a hit: at the highest dose activity change, negative = inhibition, hits mostly inhibitors | hit rate 5.9% among 310,000; active means well fitted inhibition curve with a large enough effect; inconclusive means small, poorly fitted or top-dose-only effect, or another doubt; inactive means no such curve, though single readings can be large or run the other way; further: potency means the concentration at half of the fitted maximal effect; on the % scale 0 is the no-effect control and ±100 the full control effect
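First compound was added to culture medium, then infected red cells at 0.1% parasitemia and 2% hematocrit (final). After incubation at 37 C under 5% CO2, luciferase detection reagent was dispensed and light output recorded.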
SARS PLP yeast: blocks SARS-CoV papain-like protease in a yeast assay; S. cerevisiae expressing SARS-CoV PLpro, growth rescue; Potency, µM (highest dose often 32.9 µM), for the others: at the highest dose activity, positive = growth rescue, most hits filed as activators; hit rate 0.19% among 330,000; AID 485353; further: potency means the concentration at half of the fitted maximal effect; 0% is about no effect; nearly all actives have a fitted effect of over 55% in size
Cycloheximide cs: counter-screen for Shiga toxin inhibitors: cycloheximide protein synthesis inhibition; cell reporter, cycloheximide protein synthesis inhibition counterscreen; max response, %; hit rate 12% among 300,000; in the data active means max response mostly above about 13%, no sharp cut-off; inactive means mostly below about 14%; further: read at 38.3 µM for the half of the compounds with a filed dose; 0% is about no effect
NS1 function inh: influenza NS1 inhibition | AID 2326 | Potency, µM (doses to about 46.1 µM), inactives show top-dose activity, positive = more growth | hit rate 0.4% among 270,000; further: potency means the concentration at half of the fitted maximal effect; actives are rising curves; nearly all actives have a fitted effect of over 50% in size
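A cell-based growth assay was used: compounds that relieve NS1-induced slow growth of budding yeast raise OD600. Assay medium was yeast nitrogen base with ammonium sulphate and -URA supplement, pH 6.0, with 2% galactose.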
Shiga toxin inh: Shiga toxin inhibition; inhibition, % at 38.7 µM; Vero cells, Shiga toxin protein synthesis inhibition reporter; hit rate 9.2% among 290,000; in the data active means inhibition mostly above about 28%, no sharp cut-off; inactive means mostly below about 43%; further: 0% is about no effect
* = called active by the depositor; i = inactive; ? = inconclusive; / = no result given; [ ] = another dose, or the depositor's remark. Unless noted, the call rests on the fitted dose curve.

SMILES | Pf growth 96h | Pf growth 48h | SARS PLP yeast | Cycloheximide cs | NS1 function inh | Shiga toxin inh
Cc1nc2ccc(C(=O)N/N=C/c3cc([N+](=O)[O-])ccc3O)cc2[nH]1 | -22.9% | 19.6%[5.75 µM] | 1.7% | -2.1 | / | 4.8
CSc1ccccc1C(=O)OCC(=O)NC1CCS(=O)(=O)C1 (configuration not stated) | ? | 15.5% | -0.2% | -2.7 | / | -3.7
Cc1ccc(-c2cc(-c3ccc(Cl)cc3)c(C#N)c(N)n2)o1 | / | -12.9% | -28.6% | 0.5 | -55.7% | -13.4
O=[N+]([O-])c1ccc(COc2ccccc2/C=N/O)cc1 | 60.3% | 68.6% | 8.3% | 44.9* | 14.0% | 89.5*
COc1ccc(OC)c(NC(=O)c2ccc3c(c2)OCO3)c1 | ? | -4.4% | -4.8% | 23.9* | -16.1% | /
COc1ccccc1NS(=O)(=O)c1cc(NC(=O)c2cc(=O)[nH]c3ccccc23)ccc1N1CCOCC1 | ? | 10.4µM* | 0.4% | -4.4 | -4.4% | -4.7
NC(=S)N/N=C/c1cc([N+](=O)[O-])ccc1OCCOc1ccccc1 | -24.9% | / | 25.1% | -2.3 | 6.3% | -13.0
CCOc1ccc(N2C(=O)Cc3ccccc3C2=O)cc1 | 0.9% | -4.6% | -5.2% | -2.1 | ? | -11.8
N#C/C(=C\c1ccc(N2CCOCC2)o1)C(=O)NCC1CCCO1 (configuration not stated) | -18.5% | ? | -1.0% | -4.9 | -7.8% | 24.3
O=C(NC1CCCCCC1)c1ccc(OCC2CCCO2)cc1 (configuration not stated) | 89.1% | 50.9% | 0.7% | 23.6* | -3.5% | 59.4*
O=C(CC1C(=O)NCCN1Cc1ccccc1C(F)(F)F)NCCc1ccccn1 (configuration not stated) | -12.5% | 11.1% | 1.6% | -0.6 | 2.5% | -10.8
Cc1ccc(/C=N/NC(=O)c2ccc(Cn3cc([N+](=O)[O-])cn3)o2)cc1 | -21.6% | 18.1% | -5.9% | 14.9 | -1.4% | 20.5*
COC(=O)C1C(O)CCC2CN3CCc4c([nH]c5ccccc45)C3CC21 (configuration not stated) | 24.0% | 6.5% | -0.1% | -7.1 | ? | 21.7
Cc1cccc(C)c1NC(=S)N(CCCN1CCCCC1)Cc1ccco1 | ? | -20.4% | -2.4% | -5.7 | / | -5.8
CCOC(=O)N1CCC(n2c(SCC(=O)NCCC3=CCCCC3)nc3ccccc3c2=O)CC1 | ? | 9.28µM* | -2.7% | -2.8 | -66.6% | -10.0
O=C(Cn1nnc(-c2ccccc2)n1)N/N=C/c1cc([N+](=O)[O-])ccc1O | 10.4µM* | 9.3% | ? | -2.5 | 12.3% | 16.7
CC(C)n1c(SCC(=O)Nc2nncs2)nnc1-c1ccco1 | ? | 25.7% | ? | 1.0 | 17.8% | -6.3
COc1cccc(N2CCN(C(=O)C3CCN(S(=O)(=O)c4ccc5c(c4)oc(=O)n5C)CC3)CC2)c1 | 23.8% | ? | -0.9% | 5.6 | 0.3% | -12.3
COCC(C)n1c(SCC(=O)NCCC2=CCCCC2)nc2ccccc2c1=O (configuration not stated) | 8.28µM* | / | 15.6% | -3.8 | -10.6% | -13.7
c1ccc(CCSc2ncnc3nc[nH]c23)cc1 | 42.7% | 75.3% | -3.5% | 29.2* | -10.2% | 38.9*
COc1ccc(Cn2c(SCC#N)nc3ccc(N4CCOCC4)cc3c2=O)cc1 | 0.5% | -11.6% | 0.6% | 57.9* | / | 123.5*
COc1cc2c(cc1OC)C(c1cccs1)N(C(=O)c1ccc(S(=O)(=O)N(C)C)cc1)CC2 (configuration not stated) | 13.1µM* | 10.4µM* | 2.5% | 9.2 | -3.0% | -0.7
CCN(CC)C(=O)Oc1cc2c(-c3cc4cccc(OC)c4o3)cc(=O)oc2cc1C | 10.4µM* | 10.4µM* | ? | 20.9 | 4.6% | -3.5
N#C/C(=C\c1ccc(N2CCOCC2)o1)C(=O)NC1CCCCC1 | ? | ? | 0.3% | 22.7* | 3.2% | 46.0*
Cc1nc2ccccc2cc1C(=O)N/N=C/c1ccco1 | -0.4% | 3.0% | 2.3% | 1.9 | 20.3% | -12.0
SMILES | Pf growth 96h | Pf growth 48h | SARS PLP yeast | Cycloheximide cs | NS1 function inh | Shiga toxin inh
N#Cc1nc(COc2ccc(F)cc2)oc1N1CCCCC1 | -0.8% | -22.7% | -1.3% | 27.2* | -53.7% | 64.9
O=C(NCc1ccccc1Cl)C1CCC(=O)N(CCCN2CCCC2=O)C1 (configuration not stated) | -21.5% | 5.5% | -1.1% | -2.4 | 1.4% | -11.5
Cc1cc(Cl)ccc1C(=O)C1CCCN(C(=O)c2cnsn2)C1 (configuration not stated) | 9.2% | -8.5% | -0.4% | 7.9 | -5.0% | -2.4
O=C(NCc1csc2ccc(Cl)cc12)Nc1ccccc1 | ? | ? | -0.5% | -2.6 | 1.9% | -5.1
COC(=O)c1ccc(-c2ccc(/C=N/N3C(=O)C4C5C=CC(CC5)C4C3=O)o2)cc1 (configuration not stated) | 4.2% | 74.8% | -1.3% | 34.5* | -3.1% | 36.6
COc1ccc(N2CCN(c3oc(COc4ccc(Cl)cc4)nc3C#N)CC2)cc1 | ? | ? | -11.2% | 8.1 | 14.1% | -1.6
CCOC(=O)c1ccc(Nc2nc(N)c3cc(OC)c(OC)cc3n2)cc1 | -4.2% | 1.04µM* | -0.2% | 6.1 | 5.4% | 40.2
CSC(=Nc1ccc(Cl)cc1)N[n+]1ccccc1 | -8.3% | -0.9% | -2.3% | -1.3 | -5.2% | -6.4
COc1ccc(/C=N/NC(=O)c2cc(O)c(O)c(O)c2)cc1Cn1cc([N+](=O)[O-])cn1 | 9.4% | ? | 10µM* | 9.3 | / | 28.0
O=C(NCCc1ccc(Cl)cc1)c1ccc(OCC2CCCO2)cc1 (configuration not stated) | -4.9% | 31.0% | -1.0% | 33.4* | 15.5% | 92.0*
O=C1NC(=O)/C(=C\c2ccc(OCc3cccc([N+](=O)[O-])c3)cc2)N1 | -19.0% | -2.1% | -5.1% | 1.2 | / | 32.9
O=C(CSc1ncnc2nc[nH]c12)c1ccc(Cl)cc1 | 35.7% | 2.9% | 4.7% | 10.7* | 12.6% | 25.5*
Cc1ccc(/C=N/Nc2nc(Cl)c(Cl)cc2Cl)s1 | 288.2% | 100.9% | -18.1% | 28.3* | -12.2% | 95.6*
O/N=C1\CCCc2ccc(Cl)cc21 | 56.6% | -12.2% | -6.6% | 7.5 | 7.9% | 14.5
COc1ccc(CCNC(=O)CSc2nnc(Cc3cccn3C)n2C)cc1OC | ? | -0.6% | 7.6% | 6.7 | / | 14.7
COc1cc2nc(Nc3ccc(C)c(C)c3)nc(N)c2cc1OC | 0.9% | 0.522µM* | -1.7% | 8.1 | -1.6% | 18.6
Cc1cccc(N2CCN(C(=O)c3c(-c4ccccc4)noc3C)CC2)c1C | 10.4µM* | ? | -12.0% | 1.0 | -21.7% | -26.9
O=C1C(C=NCc2ccco2)=C(O)c2ccccc21 | 206.5% | 77.5% | 1.1% | 25.2* | -11.2% | 78.8*
NNC(=O)c1ccc(OCC2CC(c3ccc(Cl)cc3)=NO2)cc1 (configuration not stated) | ? | 8.28µM* | -0.6% | 21.8* | 12.2% | 40.3*
O=C1C[C@H](c2ccc3ccccc3c2)N1S(=O)(=O)c1ccccc1[N+](=O)[O-] | / | / | / | 14.7 | / | -5.3
O=C(NCc1ccc(/C=N\NC(=O)C(=O)Nc2ccccc2Br)o1)C(=O)Nc1ccccc1 | -16.3% | -5.3% | -2.3% | 12.7 | 13.9% | -2.3
COc1ccc(Cl)cc1S(=O)(=O)N1CCCC1 | -12.5% | / | 6.9% | -6.6 | 5.6% | -8.8
O=C(CCN1C(=O)/C(=C/c2ccccc2F)SC1=S)NCCc1ccc(O)cc1 | 16.3% | 14.1% | -4.9% | -3.2 | 2.2% | -5.4
Cc1ccc(NC2CCCN(C(=O)c3cn4cc(Cl)ccc4n3)C2)cc1C (configuration not stated) | -16.2% | 6.4% | 6.4% | 0.5 | -13.4% | -12.0
